The results in this text go back to PubChem BioAssay (EPA / NIEHS).

SMILES strings stand for the structures. Activity calls are given as the source filed them. How the source made its calls: active means hit-call score of the fitted dose curve at least 0.9, where 1 is the maximum; inactive means score below 0.9.

Read-out in this assay: Intercellular Adhesion Molecule 1 (ICAM1), ICAM1 (gene 3383)
The experiment in a line: LTEA_HepaRG_ICAM1: Life Technologies and Expression Analysis (LTEA) Assay for Intercellular Adhesion Molecule 1 (ICAM1) using HepaRG (AID 2283507). The note with it: mRNA level, 48 h; actives raise or lower the signal. On the procedure:
LTEA_HepaRG is a cell based, multiplexed-readout assay that uses HepaRG, a human liver cell line, with measurements taken at 48 hours after chemical dosing on a 96-well plate.LTEA_HepaRG_ICAM1 is one of 102 assay component(s) measured in the LTEA HepaRG cell culture assay. It is a marker of Fibrosis.Data from the assay component LTEA_HepaRG_ICAM1 was analyzed into 1 endpoint. This assay endpoint, LTEA_HepaRG_ICAM1, was analyzed with bidirectional fitting relative to DMSO as the negative control and baseline of activity. Using a type of inducible reporter, measures of mRNA induction for gain or loss-of-signal activity can be used to understand regulation of transcription factor activity. To generalize the intended target to other relatable targets, this assay endpoint is annotated to the cell adhesion molecules intended target family, where the subfamily is Immunoglobulin CAM.
A total of 1060 chemcials from the ToxCast library were tested in eight-point concentration-response experiments. Cell culture and cytotoxicity assays were conducted at Thermo Fisher Scientific's Custom Services facility (Madison, WI). A single lot of human HepaRG cells (Thermo Fisher Scientific, Frederick, MD) was used for the cell culture experiments. 96-well format collagen type I coated plates of human HepaRG cells were prepared using established methods. Briefly, cryopreserved HepaRG cells were thawed, plated at a density of approximately 100,000 cells/well in HepaRG Thaw, Plate, and General Purpose media (HPRG770, Thermo Fisher Scientific), and incubated for 48 hours. 0.5% DMSO was selected as vehicle control to balance the requisite need of DMSO in HepaRG cultures to maintain differentiation (for example, baseline metabolism, proportions of hepatocytes vs. cholangiocytes), while enabling further hepatic receptor pathway activation (for example, PXR and CAR) in response to chemical exposure. 48 hours after plating, the culture medium was replaced with HepaRG Serum-Free Incudtion Media. Cells were exposed to each test chemical in duplicate and maintained in CO2 incubators for another 48 hours. Chemical plates were thawed to room temperature and 200x concentrations of treatment groups were prepared. 8-point conentration-reponse curves were made with the highest exposure at 100 uM, followed by half-log dilutions, all in 0.5% DMSO. Each test plate contained variouse controls, induction positive controls (1mM phenobarbital), cytotoxicity positive controls ([…] aflatoxin B1), vehicle controls (0.5% DMSO), and total lysis controls (0.5% DMSO). Cell morphology images were taken using an Essen IncuCyte FLR automated microscope, with six 96-well plates imaged in about 24 minutes. Images were captured and exported and JPEG files. Spent culture media was transfered to black-well plates for the LDH assay, and remaining media was sorted at -80 C for later use. Cells were treated with RLT buffer and frozen until shipped for gene expression analysis. Total RNA was isolated from the cell suspension in 75 uL of Buffer RLT (Qiagen, Germantown, MD 20874) by Quintiles/Expression Analysis (Durham, NC) using a custom isolation procedure. Total RNA from each plate well was transferred to a preamplification plate. Fluidigm's 96.96 Dynamic ArrayTM (Fluidigm, Amsterdam, the Netherlands) technology was used for gene expression analyses by quantitative reverse transcription polymerase chain reaction (qRT-PCR, performed by Quintiles/Expression Analysis, Durham, NC)89. Standard TaqManTM Assays (Applied Biosystems/ThermoFisher Scientific, Foster City, CA) were used to assess the expression of 93 genes selected based on their selectivity and sensitivity to important hepatic receptors known to be modulated by environmental chemicals; importance in human hepatocyte functionality; and hepatotoxicity. […]
A word on the AC50: it is the midpoint of the concentration-response curve, whichever way the signal moves. As for `CN1CCN(c2ccccc2/C=C2\SCCN(c3ccc(Cl)c(Cl)c3)C2=O)CC1`, the AC50 was 98.9 µM (active).

Consider `Cc1cc(C)c(O)c(C)c1`, for which the call was inactive.

In the case of `CN1CCC[C@H]1c1cccnc1`, the result was inactive.

On to `CC(=O)NC1(c2cccc(F)c2)CCN(CC[C@@]2(c3ccc(Cl)c(Cl)c3)CN(c3ccccc3)C(=O)CO2)CC1`, for which the AC50 is 49 µM (active).

`CC(=O)CC(C)(C)O`: the molecule was called inactive.

As for `OCCC(F)(F)C(F)(F)C(F)(F)C(F)(F)C(F)(F)C(F)(F)F`, the molecule was called inactive.

Take `CN(C)C=O`: the call was inactive.

Turning to `Nc1cccc2c(N)cccc12`, the molecule was called inactive.

`CC(C)(C)CC(C)(C)c1ccc(O)c(-n2nc3ccccc3n2)c1`: the result was inactive.

`OCCC(F)(F)C(F)(F)C(F)(F)C(F)(F)C(F)(F)C(F)(F)C(F)(F)C(F)(F)F`: the molecule was called inactive.

With `CCc1ccc(CCOc2ccc(CC3SC(=O)NC3=O)cc2)nc1` (stereo not given), the AC50 was 50 µM (active).

In the case of `CC(O)CO` (stereo not given), the molecule was classed as inactive.

Regarding `CC(C)CCCCCCOC(=O)CCCCC(=O)OCCCCCCC(C)C`, the molecule was classed as inactive.

In the case of `c1ccc2cc3c(ccc4ccccc43)cc2c1`, the outcome was inactive.

As for `CC#C[C@]1(O)CC[C@H]2[C@@H]3CCC4=CC(=O)CCC4=C3[C@@H](c3ccc(N(C)C)cc3)C[C@@]21C`, the AC50 was 26 µM (active).

For `CCCCC(CC)COC(=O)CCCCC(=O)OCc1ccccc1` (stereo not given), the result was inactive.

As for `CC(C)(C)c1cccc(C(C)(C)C)c1O`, the molecule was called inactive.

Turning to `CC(C)(C)c1ccc(O)c(C(C)(C)C)c1`, the call was inactive.

On to `COCC(C)OCC(C)O` (stereo not given), for which the molecule was classed as inactive.

Regarding `CCCCCCCC(=O)O`, the AC50 is 0.405 µM (active).

As for `C=C(C)C(=O)OCCC(F)(F)C(F)(F)C(F)(F)C(F)(F)C(F)(F)C(F)(F)F`, the call was inactive.

In the case of `ClC1=C(Cl)C(Cl)(Cl)C(Cl)=C1Cl`, the molecule was classed as inactive.

`CCCCCCCCC(=O)O`: the molecule was called inactive.

In the case of `CC[C@H](C)[C@@H](C(=O)O)n1sc2ccccc2c1=O`, the call was inactive.

For the molecule `CCCOc1sc(C(=O)N2CCC(c3cc(CN)ccc3F)CC2)c(C)c1Br`, the outcome was inactive.

Turning to `CCCOC(=O)c1ccc(O)cc1`, the call was inactive.

As for `CCN(CC)CCNc1ccc(CNC=O)c2sc3ccc(OC)cc3c(=O)c12`, the AC50 is 62.6 µM (active).

Regarding `COc1ccc([N+](=O)[O-])cc1N`, the call was inactive.

In the case of `OC1CCC(C2CCCCC2)CC1` (stereo not given), the result was inactive.

Regarding `CCC(C)(C)C1CCC(O)CC1` (stereo not given), the call was inactive.

With `COCC(C)O` (stereo not given), the molecule was classed as inactive.

`CCCCCCCCCCCCc1ccccc1S(=O)(=O)O`: the AC50 is 82.1 µM (active).

On to `C[C@@H]1C[C@H]2[C@@H]3CCC4=CC(=O)C=C[C@]4(C)[C@@]3(F)[C@@H](O)C[C@]2(C)[C@@]1(O)C(=O)COP(=O)(O)O`, for which the result was inactive.

As for `CCCCCCCCCCCCN1CCCC1=O`, the molecule was called inactive.

For the molecule `O=c1c(-c2ccc(O)cc2)coc2cc(O)ccc12`, the molecule was called inactive.

Turning to `c1ccc2c(c1)ccc1ccccc12`, the molecule was called inactive.

For `CCCCCCCCCCCCCCCS(=O)(=O)Oc1ccccc1`, the result was inactive.

As to `COC(=O)CCCCC(=O)OC`, the result was inactive.

As for `O=C(O)Cc1cc(I)c(Oc2cc(I)c(O)c(I)c2)c(I)c1`, the AC50 was 54.8 µM (active).

For `CCOC(=O)CC(O)(CC(=O)OCC)C(=O)OCC`, the outcome was inactive.
